Screens as filed in PubChem BioAssay.
APOBEC3A inh: inhibitors of human APOBEC3A DNA deaminase. recombinant A3A, FAM/TAMRA ssDNA deamination fluorescence. inhibition, % at 20 µM. hit rate 0.41% among 330,000;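 active = at least 40% inhibition at 20 µM here, with at most 30% in a related deaminase screen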
A3G deaminase: blocks human APOBEC3G single-stranded DNA deamination | Q9HC16 | recombinant A3G, ssDNA deamination FAM/TAMRA fluorescence | inhibition, % at 20 µM | hit rate 0.28% among 330,000 | AID 493012;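 active = inhibition of at least 40% at 20 µM, with no more than 30% in the related APOBEC3A deaminase screen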
HDAC3 inhib: human HDAC3 inhibition; O15379; recombinant HDAC3, fluorogenic peptide/trypsin coupled, fluorescence; inhibition, % at 8.3 µM; hit rate 0.15% among 320,000; in the data active = inhibition above about 26%, passing the limit was not always enough
LANA-H2B inh: blocks KSHV LANA binding to histone H2A/H2B; cell-free LANA-H2A/H2B peptide, fluorescence polarization; hit rate 0.6% among 320,000; Q9QR71; inhibition, % (test concentration not listed); in the data active = inhibition mostly above about 10%, no sharp cut-off; inactive = mostly below about 6.7%
Of the large screens only hits and unclear results are named; the others gave an inactive call. In the library only some 1.4% were active in any assay of this set; here they are far more common.

CCC(=O)c1ccc(OCc2ccc(C(=O)OC)cc2)cc1	LANA-H2B inh 14.3
Cc1cc(NC(=O)OC2CCCCC2)ccc1[N+](=O)[O-]	none
COc1ccc(Nc2nc(C(=O)N3CCc4cc(OC)c(OC)cc4C3)cs2)cc1	none
CN(C#N)c1nc(N2CCOCC2)nc(N2CCOCC2)n1	LANA-H2B inh 41
COc1ccc(NC(=O)CCc2ccccc2)cc1NC(=O)c1ccco1	LANA-H2B inh 28.2
COc1ccccc1CNC(=O)COC(=O)c1cc(=O)c2ccccc2o1	LANA-H2B inh 16.7
N#CC1=C2SCN(c3ccccc3)CN2C(=O)CC1c1ccccc1Cl (stereo not given)	A3G deaminase 57
Cc1cc(SCC(=O)c2ccccc2)nc(=O)[nH]1	HDAC3 inhib 45.1
CC1=NN(C(=O)c2ccc(Cl)cc2)C(O)(c2ccccc2)C1 (stereo not given)	LANA-H2B inh 9.9
CS(=O)(=O)c1cccc(C(=O)OCCCC(=O)c2ccccc2)c1	none
Cc1ccc(CNC(=O)CN(C(=O)C2(C)CC(=O)N=C3C=CC=CN32)c2ccc(F)cc2)cc1 (stereo not given)	none
CC1(c2ccc(Cl)cc2)NC(=O)N(CC(=O)N2CCc3ccccc32)C1=O (stereo not given)	none
CCOC(=O)c1ccc2c(c1)[nH]c(=S)n2CC	none
CCOC(=O)CC(NS(=O)(=O)c1ccc(OC)c(OC)c1)c1cccc([N+](=O)[O-])c1 (stereo not given)	none
CN(CCO)c1cnccn1	LANA-H2B inh 14.3
Cc1ccc2c(c1)C(O)(CC(=O)c1ccc(C)s1)C(=O)N2 (stereo not given)	LANA-H2B inh 90
CCOC(=O)CCCCC(=O)c1[nH]c(=O)[nH]c1C[n+]1ccccc1	LANA-H2B inh 17
O=C(Cc1ccc(Cl)cc1)N1CCc2ccccc2C1	LANA-H2B inh 20
Cc1ccc(C(=O)CSc2cc(C)[nH]c(=O)n2)cc1	HDAC3 inhib 34.3
COc1ccc(C(=O)NCC(=O)N/N=C/c2ccc(C)o2)cc1OC	HDAC3 inhib 56.0
CCCCNc1c(-c2ccc(OC)c(Sc3ccc(OC)cc3)c2)nc2cnccn12	none
Cc1cc(=O)oc2cc(OC(C)C(=O)NCC3CCCO3)ccc12 (stereo not given)	LANA-H2B inh 21
CC(=O)Nc1ccc(NC(=O)Nc2ccccc2C)cc1	none
CCOC(=O)COn1c(-c2cccc(Cl)c2)nc2ccc([N+](=O)[O-])cc21	none
CCCCC(=O)O[C@H]1CC[C@H]2[C@@H]3CCc4cc(O)ccc4[C@H]3CC[C@]12C	none
Cn1nc([N+](=O)[O-])nc1Oc1ccccc1C(=O)N1CCOCC1	LANA-H2B inh active
CC(=O)/C=C/c1ccccc1O	none
CC(=O)N1CCN(C(=O)COC(=O)/C=C/c2ccccc2[N+](=O)[O-])CC1	none
Cc1ccc(C(=O)Nc2cc(C(F)(F)F)ccc2-n2cncn2)o1	none
CN(C(=O)CCN1C(=O)S/C(=C\c2ccccc2)C1=O)C1CCS(=O)(=O)C1 (stereo not given)	LANA-H2B inh 18
Cc1cc(C)cc(NS(=O)(=O)c2ccc3c(c2)C(C)(C)C(=O)N3C)c1	LANA-H2B inh 11
CC(=O)N(CN1C(=O)c2ccccc2C1=O)c1ccc2c(c1)oc1ccccc12	none
C=CCOc1ccc(/C(O)=C2/C(=O)C(=O)N(CCCN3CCOCC3)C2c2ccc(OC)cc2)cc1 (stereo not given)	LANA-H2B inh 16
C=CC[C@H](CC(=O)N(CCO)Cc1ccccc1)C(=O)N[C@@H](COC(=O)[C@@H](CC=C)Cc1ccc(F)cc1)Cc1c[nH]c2ccccc12	HDAC3 inhib 38.9 (no result: LANA-H2B inh)
Cc1nc(CN(C)C(=O)CC2C(=O)NCCN2Cc2ccc(-c3ccccc3)cc2)cs1 (stereo not given)	none
O=C(NCc1ccccn1)C1CCN(S(=O)(=O)c2ccccc2)CC1	none
CC(=O)Nc1ccccc1NC(=O)C/C(C)=N/NC(=O)Cc1cccc2ccccc12	none
COc1ccc(N2CCN(CCCNC(=O)CCCn3c(=O)[nH]c4ccsc4c3=O)CC2)cc1	none
COc1cccc(-c2nc3n(n2)C(c2ccc4c(c2)OCO4)C(C(N)=O)=C(C)N3)c1 (stereo not given)	HDAC3 inhib 55.9
O=S(=O)(/N=C(/Nc1cccnc1Cl)c1ccccc1)c1ccccc1	none
O=C(CCOc1ccccc1)Nc1ccc([N+](=O)[O-])cc1	LANA-H2B inh 14.6
CCN(C[C@H]1N[C@@](Cc2ccccc2)(C(=O)OC)[C@H]2C(=O)N(Cc3ccccc3)C(=O)[C@@H]12)C(=O)COc1ccccc1	LANA-H2B inh active
C=C(C(=O)Oc1ccccc1C(C)(C)C)c1ccccc1	none
Nc1ccc(C#Cc2ccc3c(=O)c4ccccc4oc3c2)cc1	none
C[C@H](NC(=O)c1nc[nH]c1C(=O)NC1CCNCC1)C(=O)OCc1ccccc1	none
COc1ccc(C2(C)NC(=O)N(CC(=O)NCc3ccccc3)C2=O)cc1OC (stereo not given)	LANA-H2B inh 24.8
Cc1ccc(N(CC(N)=O)C2SC(=O)NC2=O)cc1 (stereo not given)	LANA-H2B inh 22
Cc1cc(C)c2nc(-c3cccc(Cl)c3)c(C)c(C(=O)N3CCOCC3)c2c1	none
Cc1ccc(S(=O)(=O)Oc2ccccc2/C=N/NC(N)=S)cc1	none
COc1ccc(OC)c(C=NNC(=O)c2ccc(NS(=O)(=O)c3cccs3)cc2)c1	none
O=C(N=c1ccn(-c2nc3ccccc3nc2NS(=O)(=O)c2ccccc2)cc1)c1ccccc1Cl	none
Cc1ccc2c(c1C)NC(=O)C2(O)CC(=O)c1ccc2c(c1)OCO2 (stereo not given)	none
Nc1nc(N)nc(-c2cc(C(F)(F)F)ccc2Cl)n1	HDAC3 inhib 27.8
Cc1ccn2c(=O)c(C(=O)NC3CCCCC3C)c(O)nc2c1 (stereo not given)	none
C=CC[C@@H](CC(=O)N(CCO)Cc1ccccc1)C(=O)NC[C@@H](OC(=O)[C@@H](CC=C)CC(=O)OC(C)(C)C)c1ccccc1	none
Cc1ccc(Cl)cc1N1CCN(C(=O)c2ccccc2SCC(=O)N2CCCC2)CC1	none (no result: HDAC3 inhib, LANA-H2B inh)
O=C(C[n+]1ccc(/C=N/O)cc1)NCc1ccccc1	none
O=C(Cc1ccccc1F)Nc1cc(S(=O)(=O)N2CCOCC2)ccc1N1CCCC1	none
COc1ccc2nc3n(c(=O)c2c1)-c1ccccc1C(=O)NC3Cc1ccccc1 (stereo not given)	none
CC(C)c1nc(C(=O)N2CCc3c([nH]c4ccccc34)C2c2ccccn2)cs1 (stereo not given)	LANA-H2B inh 14
